Screens deposited in PubChem BioAssay by The Scripps Research Institute Molecular Screening Center.
M1 ag parental = M1 agonist counterscreen hit in parental CHO-K1 cells | 360,000 compounds, 0.48% hits | activation, % at 3 µM | Fluo-8 calcium fluorescence; scaled to maximal ATP response, vehicle zero; in the data active = activation above about 15%;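 note: untransfected CHO-K1 host cells lacking M1 receptor as counterscreen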
M1 PAM parental = M1 PAM counterscreen hit in parental CHO-K1 cells. ATP EC20, Fluo-8 calcium fluorescence; 0% at ATP EC20, 100% at ATP max. activation, % at 3 µM. 360,000 compounds, 0.02% hits. AID 602247;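 active = activation above the run cutoff, the mean activation of all test compounds plus 3 SD, cut at about 40% in these data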;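 note: peak over basal fluorescence ratio in a 140 s read after ATP addition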
CHO-K1 Ca antag = counter-screen for M1 antagonists: effect in parental CHO-K1 cells; 360,000 compounds, 0.6% hits; ATP-induced calcium, Fluo-8 fluorescence; inhibition, % at 3 µM;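 active = inhibition above a per-plate cutoff, the plate's mean sample inhibition plus 3 SD, cut at about 24% in these data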;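 note: 0% = DMSO plus EC80 ATP and 100% = DMSO alone without ATP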
M1 antag = human CHRM1 antagonism | P11229 | CHO-K1 hM1, Fluo-8 calcium fluorescence, ACh EC80 antagonist | inhibition, % at 3 µM | 360,000 compounds, 1.3% hits | AID 588852;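 active = percent inhibition above its own plate's cutoff, namely the mean of that plate's compound wells plus 3 SD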;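 note: peak over basal fluorescence ratio during 140 s after agonist addition; 0% = ACh EC80 plus DMSO and 100% = DMSO alone without agonist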
Target sequence (P11229 whole entry, looked up): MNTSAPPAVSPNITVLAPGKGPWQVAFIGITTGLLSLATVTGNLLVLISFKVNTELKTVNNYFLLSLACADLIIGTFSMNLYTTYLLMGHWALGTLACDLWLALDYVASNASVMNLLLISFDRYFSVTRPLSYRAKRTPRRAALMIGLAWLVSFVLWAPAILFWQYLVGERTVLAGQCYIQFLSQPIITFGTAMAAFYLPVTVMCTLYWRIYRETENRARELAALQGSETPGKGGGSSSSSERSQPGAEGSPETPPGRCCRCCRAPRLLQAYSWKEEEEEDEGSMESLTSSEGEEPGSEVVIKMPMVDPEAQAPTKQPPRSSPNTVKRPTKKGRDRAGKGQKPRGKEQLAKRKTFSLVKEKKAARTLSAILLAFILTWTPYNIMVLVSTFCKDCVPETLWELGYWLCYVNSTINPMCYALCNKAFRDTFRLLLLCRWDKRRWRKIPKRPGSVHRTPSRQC
CHRM1 PAM = positive allosteric modulators of human M1 muscarinic receptor | CHO-K1 hM1, Fluo-8 calcium fluorescence, ACh EC20; 0% = ACh EC20, 100% = maximal ACh | activation, % at 3 µM | 360,000 compounds, 0.088% hits; in the data active = activation above about 19%, passing the limit was not always enough
CHRM1 agonist = activates human CHRM1 receptor; P11229; CHO-K1 hM1, Fluo-8 calcium fluorescence, agonist mode; 0% DMSO, 100% acetylcholine EC100; activation, % at 3 µM; 360,000 compounds, 0.33% hits;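 active = activation above the run's mean compound activation plus 3 SD, cut at about 16% in these data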;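 note: peak over basal fluorescence ratio within a 140 s kinetic read after compound addition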
Active calls of the source: *. Sampled rows, rich in hits. Any-hit rate of the full collection: about 2.3%.

SMILES	M1 ag parental	M1 PAM parental	CHO-K1 Ca antag	M1 antag	CHRM1 PAM	CHRM1 agonist
O=C(CC1NCCc2ccccc21)Nc1ccc(Oc2ccccc2)cc1 (stereo not drawn)	20.0*	25.1	-3.8	0.9	1.4	-12.8
C[C@@H]1OC(C2CCCCC2)N(C)[C@H]2C[C@H]3c4[nH]c5ccccc5c4CCN3C[C@@H]12 (stereo partly drawn)	-0.2	-8.1	24.2*	22.8	-16.5	-11.1
O=C(O)c1cccc(CN2C(=O)c3ccccc3C2=O)c1	-0.6	-10.8	11.2	-0.6	10.9	1.3
O=C(CSCc1cccc(Cl)c1)OCc1nc2ccsc2c(=O)[nH]1	0.8	11.7	-9.5	-25.8	8.6	0.6
Cc1ccc(C(=O)NC(C)c2ccc(S(N)(=O)=O)cc2)s1 (stereo not drawn)	0.4	11.6	-7.7	1.4	28.6*	-1.4
Cc1cccc2cc(-c3ccccc3)c(-c3ccccc3)c[n+]12	0.2	11.8	-5.8	52.4*	-22.6	-9.0
Cc1cc(C(=O)CSc2cccc[n+]2[O-])c(C)n1-c1ccc(OC(F)F)cc1	13.5	17.1	-8.1	-7.2	2.2	-0.2
CC(C)(C)c1cc(Cl)ccc1OCCOCCN1CCCC1	4.3	-6.7	0.3	2.5	1.1	-6.1
CCOC(=O)c1sc(NC(=O)CSc2ccccn2)c(C#N)c1C	0.2	-6.2	-12.0	3.4	2.2	-3.8
C/C(=N\Nc1cc(C)nc(NCc2ccccc2)n1)c1ccc([N+](=O)[O-])cc1	0.5	11.4	-1.5	38.0*	-15.3	-7.3
CSc1ccccc1OCc1cc(C(=O)N2CCC(c3ccncc3)CC2)no1	11.4	-5.0	16.5	41.1*	-16.4	-2.0
CCOc1ccc(-c2cc(C(=O)Nc3ccc4c(c3)OCCO4)c3ccccc3n2)cc1	2.7	4.9	30.3*	11.1	1.9	-2.1
COc1ccc(-c2noc(N3CCC(C(=O)NCCCN4CCC(C)CC4)CC3)n2)cc1	2.1	17.2	-22.4	32.0*	-21.2	-11.8
O=C(NCC1COc2ccccc2O1)c1ccc(Br)s1 (stereo not drawn)	1.7	6.9	-12.0	-3.8	1.2	-3.4
COc1ccc(/C=N/n2c(-c3n[nH]c4c3CCC4)n[nH]c2=S)cc1	3.2	13.0	-3.7	0.8	-10.1	-6.4
O=C(c1cccs1)C1CCCN(Cc2nc(Cc3ccccc3F)no2)C1 (stereo not drawn)	1.1	-6.7	2.9	-2.7	3.3	-7.8
OC(c1cc(-c2ccc(C(F)(F)F)cc2)nc(C(F)(F)F)c1)C1CCCCN1 (stereo not drawn)	17.6*	14.7	14.1	5.8	14.7	16.3*
CN(Cc1ccccc1)CC(O)CN(C)Cc1ccccc1	0.5	4.0	-3.8	5.2	-5.3	18.4*
CCOc1ccc(-n2c(-c3ccc(Br)cc3)c[n+]3c2CCCCC3)cc1	0.5	2.9	1.5	29.7*	-26.8	-12.2
COC1OC(COCc2ccccc2)C(N)C(OCc2ccccc2)C1OCc1ccccc1 (stereo not drawn)	2.9	24.5	-13.8	41.7*	-27.6	-1.9
C=CCN(C)CC/C=C1\c2ccccc2CSc2ccccc21	1.0	13.2	-2.3	91.5*	-19.8	-5.5
Cc1cc(C)c(C)c(S(=O)(=O)N2CCC(C(=O)N(C)Cc3nc4ccccc4c(=O)[nH]3)CC2)c1C	6.2	-4.0	-15.9	-1.2	9.6	-0.7
O=C(CSc1nc2[nH]ncc2c(=O)n1-c1ccccc1)NCCc1ccccc1	16.8*	17.7	0.4	7.2	0.9	-2.4
COc1ccc(CNCCC(c2ccc(OC)cc2)c2ccccc2OC)cc1 (stereo not drawn)	1.3	-1.1	3.9	-1.8	5.6	-2.7
N#CCSc1nc2ccc(N3CCCCC3)cc2c(=O)n1Cc1ccccc1	0.2	-3.9	7.0	21.8*	-22.6	-6.5
SMILES	M1 ag parental	M1 PAM parental	CHO-K1 Ca antag	M1 antag	CHRM1 PAM	CHRM1 agonist
Cc1cc2c(cc1C)N(C(=O)CSc1nncn1C)C(C)(C)c1ssc(=S)c1-2	-0.7	27.9	-33.0	23.5	-31.3	-12.2
CCC(=O)N1CCN(c2ccc(NC(=O)c3ccco3)cc2Cl)CC1	3.6	-8.4	-7.9	-5.9	2.6	-1.3
O=C(COC(=O)/C=C/c1ccc(Cl)c(Cl)c1)NC1CCS(=O)(=O)C1 (stereo not drawn)	15.8*	-1.6	13.6	15.0	-5.1	1.4
CCCOc1ccc(-c2c(C(=O)N/N=C/c3ccc(C)cc3)nnn2-c2nonc2N)cc1	1.2	12.5	-2.5	-13.6	8.1	-2.5
O=C(OCCC12CC3CC(CC(C3)C1)C2)c1ccc(NCc2cc(O)ccc2O)cc1	-0.4	-6.4	-4.8	-10.7	35.3*	13.3
OC[C@@H]1CN(Cc2ccccc2)C[C@H](n2cnc3c(N4CCOCC4)ncnc32)O1	0.5	16.1	-13.7	-21.9	6.6	-0.5
Cc1ccc(CN2CCN(Cc3ccc(-n4cccn4)cc3)CC2CCO)cc1 (stereo not drawn)	0.2	7.0	-5.3	-14.9	8.9	-13.7
Cc1ccc(CN2CCC(c3cc(-c4cccs4)n[nH]3)CC2)cc1	2.5	14.0	-0.1	31.3*	-36.8	-15.4
N#CC1=C(N)OC2=C(C(=O)CCC2)C1c1cc2c(cc1Cl)OCO2 (stereo not drawn)	0.3	-24.1	23.7*	-7.5	7.3	-7.4
O=C(CCN1C(=O)c2ccccc2C1=O)c1ccccc1	1.1	27.3	1.7	-9.2	8.6	3.0
c1ccn2cc(C34CC5CC(CC(C5)C3)C4)nc2c1	0.7	16.9	-25.1	54.2*	-22.7	-6.2
COc1cccc(C(=O)NNC(=O)c2sccc2-n2cccc2)c1	17.7*	3.5	3.8	-1.2	7.6	-3.3
On1ccccc1=S	2.8	17.7	24.5*	-1.3	0.2	1.0
C[C@@H](c1ccccc1)N1Cc2ccccc2Oc2cc(Br)ccc2S1(=O)=O	0.6	-10.9	0.2	3.6	-3.2	-3.7
COC(=O)C[C@H]1C[C@H]2c3cc(NC(=O)Nc4ccc(F)cc4)ccc3O[C@H]2[C@@H](CO)O1	1.9	-5.6	5.1	3.8	-8.4	-0.7
O=C(CN1CCCC1)NCc1ccccc1	1.0	28.9	-14.6	-7.0	6.4	-3.0
Cc1ccccc1OCC(=O)N1CCN(C(=O)COc2ccccc2C)CC1	1.6	21.4	6.4	1.8	1.1	-4.0
c1ccc(Nc2ccc3c4c(cccc24)CC3)cc1	39.8*	8.1	39.9*	52.4*	-10.3	42.5*
Cc1ccc(-c2csc(NC(=O)N3CCOCC3)n2)cc1	6.1	6.4	8.4	-4.0	5.7	-12.3
CCN(CC)C(=O)Oc1ccc2oc(=O)cc(-c3cc4cccc(OC)c4o3)c2c1	1.0	6.2	-2.0	7.0	4.3	-2.6
Cc1ccccc1CN1CCN(CC(=O)NCCCN2CCN(c3ccc(F)cc3)CC2)C1=O	0.5	-6.5	29.4*	0.3	-2.2	-0.5
